Shown are actives, neighbours in structure and some others; about 1.9% of the full set was active somewhere.
PABP1 MLLE inh: inhibitors of microRNA-mediated deadenylation, human PABP1 MLLE binding; inhibition, % at 20 µM; actives 0.36% (n = 360,000); GST-MLLE / FITC-PAM2 fluorescence polarization; P11940; in the data active means inhibition above about 35%, passing the limit was not always enough;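 further: plate controls were DMSO wells with GST-MLLE for no effect and wells lacking GST-MLLE protein for full effect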
PERK inh: blocks human PERK kinase. actives 0.17% (n = 220,000). Q9NZJ5. inhibition, % at 5.6 µM. AID 1416. CHO PERK-DD fusion, SEAP luminescence translation reporter;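 active means inhibition above the mean inhibition of all tested compounds plus 3 SD, set separately per screening campaign, cut at about 2.9% in these data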;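 further: PERK kinase domain activated by AP20187 dimerizer at 100 nM; 0% = DMSO with dimerizer and 100% = rapamycin at 8.4 µM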
Target sequence (Q9NZJ5 whole entry, looked up, the tested form may be a part): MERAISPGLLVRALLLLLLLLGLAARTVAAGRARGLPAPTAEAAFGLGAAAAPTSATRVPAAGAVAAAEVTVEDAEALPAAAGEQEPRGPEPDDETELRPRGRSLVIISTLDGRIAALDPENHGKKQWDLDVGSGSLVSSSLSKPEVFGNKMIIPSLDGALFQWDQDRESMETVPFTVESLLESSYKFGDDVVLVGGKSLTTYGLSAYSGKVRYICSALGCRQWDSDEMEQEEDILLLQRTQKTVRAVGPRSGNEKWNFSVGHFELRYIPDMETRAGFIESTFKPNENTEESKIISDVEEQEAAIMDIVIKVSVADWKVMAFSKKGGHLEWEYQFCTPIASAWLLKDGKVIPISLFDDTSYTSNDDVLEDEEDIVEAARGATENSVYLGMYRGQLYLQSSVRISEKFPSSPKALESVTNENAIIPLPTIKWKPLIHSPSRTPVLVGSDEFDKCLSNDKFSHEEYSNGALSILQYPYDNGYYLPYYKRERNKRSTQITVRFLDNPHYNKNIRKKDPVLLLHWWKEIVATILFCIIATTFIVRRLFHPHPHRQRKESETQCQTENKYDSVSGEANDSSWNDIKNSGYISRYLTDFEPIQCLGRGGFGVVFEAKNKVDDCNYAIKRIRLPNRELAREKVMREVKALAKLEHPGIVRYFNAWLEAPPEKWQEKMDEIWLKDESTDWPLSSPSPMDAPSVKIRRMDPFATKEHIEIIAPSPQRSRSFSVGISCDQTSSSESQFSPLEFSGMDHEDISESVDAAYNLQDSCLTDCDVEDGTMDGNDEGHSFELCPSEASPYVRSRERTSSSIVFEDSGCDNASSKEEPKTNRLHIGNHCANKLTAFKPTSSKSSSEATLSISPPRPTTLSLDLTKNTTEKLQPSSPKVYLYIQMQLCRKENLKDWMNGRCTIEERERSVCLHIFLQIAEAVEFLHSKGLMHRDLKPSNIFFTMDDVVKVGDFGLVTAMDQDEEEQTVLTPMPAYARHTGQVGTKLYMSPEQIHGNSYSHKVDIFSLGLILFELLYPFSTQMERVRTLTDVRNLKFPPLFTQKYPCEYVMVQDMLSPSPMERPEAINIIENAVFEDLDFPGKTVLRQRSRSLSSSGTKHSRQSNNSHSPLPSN
PABP polyA inh: PABP-poly(A) binding inhibition; inhibition, % at 35 µM; P11940; actives 1% (n = 290,000); AID 2014; PABP-poly(A) RNA binding, fluorescence polarization;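 further: calls also rest on retests at 20 µM and on dose response follow-up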
GRK2 inh: blocks RNA aptamer binding to human GRK2 | bead flow cytometry, FAM-aptamer displacement from GRK2 | inhibition of aptamer binding, % at 10 µM | actives 0.59% (n = 330,000) | AID 488847;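 active means inhibition of aptamer binding above 40%, roughly 3 SD of noise, on plates passing a quality check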;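 further: median bead fluorescence of bound FAM aptamer so fluorescent compounds give negative values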
eIF4H inh: inhibitors of RNA binding by human eIF4H; Q15056; eIF4H fluorescence polarization binding assay; inhibition, % at 35 µM; actives 0.94% (n = 290,000);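 further: calls also rest on retests at 20 µM and on dose response follow-up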
Active calls of the source: *; ? = inconclusive; / = not tested or not shown; + = active, no number. Unless noted, how the calls were made is not given here.

SMILES	PABP1 MLLE inh	PERK inh	PABP polyA inh	GRK2 inh	eIF4H inh
COCCn1c(=N)c(C(=O)NCc2ccco2)cc2c(=O)n3cc(C)ccc3nc21	68.9*	0.4	48.1	2.0	106.7*
CCCCNC(=O)c1[nH]c(=O)cnc1-c1ccccc1	-6.2	/	/	/	/
N=C1/C(=C/c2ccc(-c3cccc(C(=O)O)c3)o2)C(=O)N=C2SC(CC(=O)N3CCOCC3)=NN12	-8.3	/	58.1*	4.0	61.7*
COC(=O)c1c(-c2ccco2)csc1NC(=O)C1CC=CCC1C(=O)O (stereo not given)	-9.1	2.4	68.1*	3.0	84.7*
Cc1ccc(-n2[nH]c(C)c(C=Nc3ccc4[nH]c(=O)[nH]c4c3)c2=O)cc1C	67.0*	0.7	5.2	1.0	2.6
CSc1ccc(CN2CCC(C)(Oc3ccc(F)cc3)C2)cc1 (stereo not given)	11.9	/	/	/	/
O=C(O)c1cccc(NC(=O)c2ccc3c(c2)C(=O)N(Cc2ccco2)C3=O)c1	6.0	0.8	48.7	2.0	62.3*
C/C(=N\Nc1ccc(C(=O)O)cc1)c1ccc(Br)cc1	13.9	1.5	36.1	14.0	50.9*
CN(C)CCNC(=O)C(=O)NCC1CCCN1S(=O)(=O)c1cccs1 (stereo not given)	0.9	/	/	0.0	/
COc1ccc(OC)c2c1C(=O)c1ccccc1C2=O	/	0.9	67.2*	2.0	33.4
Cc1cc(C)c2c(c1)C1C=CCC1C(c1ccc(S(=O)(=O)N3CCOCC3)cc1)N2 (stereo not given)	7.8	-0.1	3.5	1.0	-9.6
N=C1/C(=C\c2ccc(SCc3ccccc3)o2)C(=O)N=C2SC(CC(=O)N3CCOCC3)=NN12	-35.7	-0.1	33.9	4.0	30.4
Nc1nc2ncc(C(=O)c3cc(Cl)cc(Cl)c3O)cc2s1	-9.8	1.8	69.3	0.0	88.7*
O=C(C/C=N/OCc1ccc(Cl)cc1Cl)c1ccccc1	-4.8	0.6	-7.4	0.0	-11.3
Cc1cccc(N=Cc2cc3c(cc2[N+](=O)[O-])OCO3)c1	-9.2	0.5	21.3*	3.0	61.6*
CCC(=O)N1CCN(c2ccc(NC(=S)NC(=O)c3ccc(OC)c([N+](=O)[O-])c3)cc2)CC1	41.8*	-0.5	-6.3	0.0	-3.1
COc1cc(/C=C\C(=O)NCc2ccc3c(c2)cc(C)n3C)cc(OC)c1OC	20.4	-0.3	-0.9	0.0	100.6
COc1ccc(N2CCN(c3cc(C(=O)NC4CCCCC4)ncn3)CC2)cc1OC	-13.9	/	/	/	/
COc1ccc(/C=N/NC2=NCCCCC2)c(OC)c1	-0.9	-0.2	67.5*	1.0	+
N#C/C(=C/c1ccco1)C(N)=S	14.7	1.8	51.5*	3.0	56.9*
Cc1cccc(NC(=S)N2CCN(C(=O)c3ccco3)CC2)c1C	-34.7	/	3.0	0.0	-2.8
COc1ccc(C(=S)N2CCN(c3ccccc3C)CC2)cc1	42.1*	0.5	1.3	0.0	-5.7
COc1ccc(C(O)c2ncc(-c3ccccc3)[nH]2)c(OC)c1 (stereo not given)	-12.9	/	/	/	/
Cc1cccc(C)c1NC(=O)CS(=O)CC(=O)NCCCc1ccccc1 (stereo not given)	8.6	-0.2	61.1*	0.0	91.5*
Cc1cccnc1C(NC(=O)C1CCN(Cc2ccc3ccccc3n2)CC1)c1ccc(Cl)cc1 (stereo not given)	-4.9	/	/	/	/
SMILES	PABP1 MLLE inh	PERK inh	PABP polyA inh	GRK2 inh	eIF4H inh
CCCCC1SC(N)=NC1=O (stereo not given)	-2.1	/	/	/	/
COCc1ccc(CN2CCc3c([nH]c4ccccc34)C2CC(C)C)o1 (stereo not given)	-12.8	2.1	119.2*	3.0	67.4
Cn1c(SCC(=O)N2CCCC2)nc2ccccc21	-5.9	-0.2	86.7	1.0	+
O=C(CSc1nnc2c(n1)[nH]c1ccccc12)Nc1ccc2c(c1)OCO2	37.1*	-0.9	-0.3	0.0	10.5
O=c1[nH][nH]c2c(N=Cc3ccccc3O)ccc(F)c12	48.7*	0.7	?	/	?
Cc1cc(NC(=NC2CC2)c2ccccc2F)n(-c2ccccc2)n1	13.5	-0.8	-13.1	1.0	-7.1
O=[N+]([O-])c1c(Nc2ccccc2)ccc2nonc12	7.6	-0.5	-16.3	0.0	-4.8
CCn1c(SCc2ccccc2)nc2cc(S(N)(=O)=O)ccc21	-4.0	/	1.9	0.0	-6.1
Cc1ccc(S(=O)(=O)NC(=S)NC2CCCCC2)cc1	46.6*	0.5	-2.3	0.0	-0.1
Cn1c(CNC(=O)c2ccco2)nnc1SCCOc1ccccc1	1.3	/	3.6	/	-2.5
Cn1c2ccccc2c2cc(/C=N/NC(=O)c3cc(O)cc(O)c3)ccc21	7.9	/	65.2*	11.0	94.8*
COC(=O)COc1ccc(C2Nc3c(Cl)ccc(C(=O)O)c3C3C=CCC32)cc1 (stereo not given)	28.4	0.3	+	13.0	78.5
COc1cc(-c2cc(=O)c3ccc(O)cc3o2)cc(OC)c1OC	45.5*	/	/	/	/
C#Cc1ccc(NC(=O)C2(C)CCN2C(=O)c2cc(C)n(C)n2)cc1 (stereo not given)	5.7	/	/	/	/
CCCCNc1c(N)n(CCCC)c(=O)[nH]c1=O	/	0.2	6.9	2.0	-3.4
COc1cccc(/C=N/Nc2nc3ccccc3n3cnnc23)c1	2.8	1.0	3.7*	10.0	85.3*
Cc1cccc(-c2nc(=S)c3c(o2)CCCC3)c1	45.2*	0.8	9.9	0.0	-6.8
O=C(Nc1ccnn1C1CCN(C(=O)c2cccc(C(F)(F)F)c2)CC1)C1CC1	-6.0	/	-2.3	1.0	-8.8
CCCC(C)CO (stereo not given)	4.3	/	/	3.0	/
Cc1ccc(C(=O)O)cc1-c1ccc(/C=C2/NC(=O)N(c3ccccc3)C2=O)o1	-14.3	0.9	78.9*	19.0	78.7*
COc1ccc(Br)c(C=O)c1OS(=O)(=O)c1ccc(C)cc1	9.2	/	/	/	/
CCN1/C(=C/C=C/C=C/c2sc3ccccc3[n+]2CC)Sc2ccccc21	/	-1.1	8.4	89.0*	-12.0
CCOc1cc(Br)ccc1S(=O)(=O)N1CCC(C(N)=O)CC1	9.8	1.2	103.7*	0.0	+
CCCCn1c(N)c(N(CC(C)C)C(=O)CCCSc2nncs2)c(=O)[nH]c1=O	-1.7	0.3	6.3	2.0	3.5
CSc1nsc2nc(=O)c(/C=C3\C(C)=Nc4ccc(C)cc43)c(N)n12	-19.9	0.8	-3.8	3.0	?
COc1cccc(/C=C/C(=O)c2c(O)cc(C)oc2=O)c1O	5.5	0.5	3.8	0.0	-9.9
CC(C)C[C@H](NC(=O)C1CC(=O)N(c2ccc3c(c2)OCO3)C1)C(=O)NC1CCCCC1 (stereo not given in full)	-7.1	/	1.2	1.0	7.1
COc1ccc(CN(Cc2ccc(C(=O)O)cc2)C(=S)Nc2cccc(C)c2)cc1OC	-33.5	1.3	9.8	12.0	-3.7
CC(C)(CO)NC(=O)c1ccc2c(c1)C(=O)c1ccccc1-2	0.9	/	10.1	0.0	0.9
O=C(O)CCCN1C(=O)/C(=C/C=C/c2ccco2)SC1=S	5.5	0.2	91.6*	100.0*	97.7*
